Measured values as given in PubChem BioAssay (NCI).
This is part of a sample that, as a whole, favours compounds with a hit. Of some 83,000 tested, about 20% had one in any assay.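 Single-dose data. Exposure time 48 hours. Values below 10 considered active.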 Unmarked numbers belong to inactive results. Activity calls are given as the source filed them.

Legend:
Experiment in all cases: NCI-60 one-dose screen, 48 h (100 = growth as untreated, 0 = no growth, -100 = all killed)
Settings in all cases: 10 µM unless noted
HCT-15 colon = tested on: HCT-15 colon
HT29 colon = tested on: HT29 colon
SNB-75 CNS = tested on: SNB-75 CNS
SNB-19 CNS = tested on: SNB-19 CNS
U251 CNS = tested on: U251 CNS
PC-3 prostate = tested on: PC-3 prostate
SK-MEL-5 melanoma = tested on: SK-MEL-5 melanoma
UACC-62 melanoma = tested on: UACC-62 melanoma
LOX IMVI melanoma = tested on: LOX IMVI melanoma
SK-MEL-28 melanoma = tested on: SK-MEL-28 melanoma
SK-MEL-2 melanoma = tested on: SK-MEL-2 melanoma
EKVX NSCLC = tested on: EKVX NSCLC
SN12C renal = tested on: SN12C renal
UO-31 renal = tested on: UO-31 renal
TK-10 renal = tested on: TK-10 renal
ACHN renal = tested on: ACHN renal
CAKI-1 renal = tested on: CAKI-1 renal
CCRF-CEM leukemia = tested on: CCRF-CEM leukemia
MOLT-4 leukemia = tested on: MOLT-4 leukemia

Compound	growth (HCT-15 colon)	growth (HT29 colon)	growth (SNB-75 CNS)	growth (SNB-19 CNS) [%]	growth (U251 CNS) [%]	growth (PC-3 prostate)	growth (SK-MEL-5 melanoma)	growth (UACC-62 melanoma)	growth (LOX IMVI melanoma)	growth (SK-MEL-28 melanoma) [%]	growth (SK-MEL-2 melanoma)	growth (EKVX NSCLC)	growth (SN12C renal)	growth (UO-31 renal)	growth (TK-10 renal) [%]	growth (ACHN renal)	growth (CAKI-1 renal)	growth (CCRF-CEM leukemia)	growth (MOLT-4 leukemia)
COc1cc(NC(C)CCCNC(=O)CCC(=O)NCCCNCCCCCCCCNCCCNC(=O)CCC(=O)NCCCC(C)Nc2cc(OC)cc3cccnc23)c2ncccc2c1 (stereo not given)	108%	67.5%	54.2%	57.9	35.1	77.6%	97.1%	84.2%	35.7%	78.1	78.4%	79.6%	42.9%	91.4%	82.6	88.9%	95.1%	58.9%	76.4%
CCCOC(=O)N[C@H]1CCc2cc(OC)c(OC)c(OC)c2-c2ccc(SC)c(=O)cc21	14.8%	14.2%	34.3%	36.2	19.6	29.5%	-14.6% (active)	41.5%	18.6%	58.7	50.8%	51.5%	29.5%	38.3%	48.2	27.8%	19.8%	4.23% (active)	7.04% (active)
CC(=O)Nc1cccc(-c2ccc3c(c2)NC(=O)/C3=C\c2ccc[nH]2)c1	27.2%	25.6%	53.3%	69.1	45.6	63.8%	61.1%	48.5%	35.9%	68.3	54.7%	35%	56.6%	25.9%	43.2	33.8%	33%	27%	29.4%
O=S(=O)(NCCNc1nccc(-c2c(-c3cccc(O)c3)nc3occn23)n1)c1cccc(F)c1	95.5%	51.2%	80.6%	102	98.3	86.8%	46.4%	14%	64.8%	50.1	61.1%	97.1%	76.6%	92.7%	136	78%	71.6%	91.7%	93%
Cc1cc2nc3c4ccc(Br)cc4n(CCN(C)C)c3nc2cc1C	1.66% (active)	5.01% (active)	16.7%	23.5	15.1	12.8%	4.17% (active)	13.1%	-52.6% (active)	42.4	8.78% (active)	22.7%	16.7%	-30.3% (active)	22.2	-7.69% (active)	0.198% (active)	12.7%	3.31% (active)
CCCNC(=O)Oc1ccc(/C(=C(\C)c2ccccc2)c2ccc(OCCCN(C)C)cc2)cc1	38.7%	5.5% (active)	86.2%	84.9	68.8	71.7%	86.2%	54.2%	75.6%	70.8	92.6%	80.1%	77.4%	50%	84.8	93.3%	83.4%	75.7%	66.5%
COc1cc2oc(-c3cccc(C(=O)Nc4ccc5c(c4)OCO5)c3)cc(=O)c2c(O)c1OC	93.6%	76.3%	84.6%	72.1	55.8	72.3%	84%	81.4%	88.2%	89.8	89.9%	87%	68.7%	82.1%	98.6	75.3%	76.9%	97.2%	101%
Nc1c(C(=O)Nc2ccnc3ccccc23)sc2nc3c(cc12)CN(Cc1ccccc1)CC3	69.9%	103%	110%	83.7	98	45.5%	9.7% (active)	49.4%	69.6%	102	101%	66.1%	74.6%	62.2%	102	68.4%	74.7%	26.1%	18.2%
COc1cc2c(c(O)c1Br)C(=O)c1c(O)cc(C[C@H](C)O)cc1[C@H]2[C@H]1c2cc(C[C@H](C)O)cc(O)c2C(=O)c2c1cc(OC)c(Br)c2O	8.27% (active)	11%	-6.83% (active)	18.1	10.3	16.2%	-74.1% (active)	4.54% (active)	4.77% (active)	31.8	-38.2% (active)	9.77% (active)	9.01% (active)	-29% (active)	37	-46.1% (active)	4.31% (active)	10.1%	-0.594% (active)
O=[N+]([O-])CC(c1ccccc1F)c1c[nH]c2ccccc12 (stereo not given)	39.3%	23.6%	54.9%	80.5	65.6	87.5%	81.5%	53.4%	61%	78.2	57%	79.4%	88.6%	71.9%	96.8	94.7%	59.2%	69.7%	59%
COc1ccc(/C=C2\Oc3cc(OCCCCCN4CCCCC4)ccc3C2=O)cc1OC	49.3%	-59.2% (active)	81%	91	87	79.2%	66.7%	96.2%	63.2%	99.4	92.4%	78.7%	86%	73.8%	82	100%	94.3%	15.2%	70.2%
COc1ccc(C(=O)/C=C/c2cc3ccccc3n3nnnc23)cc1	97.3%	110%	98.3%	99.1	101	103%	103%	97.7%	104%	110	106%	99.9%	102%	90.8%	104	106%	88.8%	101%	103%
COc1cc(CC(=O)c2ccc(O)c(OC)c2)ccc1O	110%	94.3%	96.8%	98.2	92.5	83.1%	101%	94.8%	96.7%	97.2	106%	111%	94.2%	87.5%	102	102%	98.8%	94.2%	80%
COC(=O)/C=C1\S/C(=N\NC(=O)c2cc3ccc2/C=C\c2ccc(cc2)/C=C\3)N(c2ccccc2)C1=O	0.337% (active)	-13.1% (active)	45.7%	39.9	15.8	-35.9% (active)	69.3%	25.2%	-27.8% (active)	82.5	87%	59%	22.5%	58.5%	15.2	49.3%	69.3%	13%	3.03% (active)
COc1cc2nc(-c3ccc(C(F)(F)F)cc3)cc(OCCN3CCCCC3)c2cc1OC	43.7%	46.4%	54.4%	91.1	72.3	61.3%	70.4%	89.7%	-15.5% (active)	70.2	105%	62.4%	63.6%	54.3%	93.9	81.4%	45.2%	78.8%	65.3%
